# From PubChem
# Shown are actives, neighbours in structure and some others; about 4.6% of the full set was active somewhere.
# D1 antagonist: antagonists of human D1 dopamine receptor | hit rate 3.2% among 360,000 | AID 504652 | activity change, negative = inhibition, % at 10 µM | HEK293 TREx D1 cells, calcium flux, dopamine EC80; active compounds read low | P21728; in the data active = activity change below about -30%
#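 Cells carrying a force-coupled, tetracycline-inducible human D1 receptor report calcium flux. Each well gets a 10 s baseline, compound with 180 s monitoring, then an EC80 dopamine stimulus with a second 180 s kinetic read.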
# D1 ag: human D1 receptor agonism | P21728 | HEK293 T-REx D1 cells, calcium flux, agonist mode | activation, % at 2 µM | hit rate 1% among 360,000 | AID 504660
#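 Agonism was scored from calcium flux recorded over 180 s (1 read/s) after pintool compound addition, following a 10-cycle baseline. Cells were inducible force-coupled HEK293 TREx D1, plated overnight at 30 C and loaded with no-wash calcium dye.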
# D1 PAM: potentiators of human D1 dopamine receptor | P21728 | HEK293 TREx D1 cells, calcium flux, dopamine EC20 potentiation | potentiation, % at 10 µM | hit rate 0.036% among 360,000; in the data active = potentiation above about 30%
# TRHR ag: activates the human TRH receptor | activation, % at 2 µM | TRHR cells, calcium flux fluo-8, FDSS agonist mode | hit rate 0.18% among 360,000 | P34981
# Target sequence (P34981 whole entry, looked up): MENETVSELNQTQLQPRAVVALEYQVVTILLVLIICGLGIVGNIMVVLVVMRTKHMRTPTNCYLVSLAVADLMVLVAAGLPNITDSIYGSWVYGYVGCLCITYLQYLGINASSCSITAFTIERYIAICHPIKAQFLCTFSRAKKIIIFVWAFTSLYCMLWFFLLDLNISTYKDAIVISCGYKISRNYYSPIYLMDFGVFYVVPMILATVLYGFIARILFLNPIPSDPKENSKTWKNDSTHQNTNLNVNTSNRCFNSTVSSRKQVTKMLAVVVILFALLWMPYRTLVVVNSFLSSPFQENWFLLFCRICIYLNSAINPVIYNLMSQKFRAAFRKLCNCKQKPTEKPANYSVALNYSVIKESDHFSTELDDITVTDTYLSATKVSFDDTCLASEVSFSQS
#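 In this calcium-flux screen, cells bearing human TRHR are dye-loaded with fluo-8, baselined for 10 cycles, then exposed to library compounds; positive kinetic calcium responses during the agonist phase mark hits, with TRH as control.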
# TRHR PAM: allosterically enhances the human TRH receptor; P34981; TRHR cells, fluo-8 calcium fluorescence, EC20 TRH enhancement; enhancement, % at 2 µM; hit rate 0.66% among 360,000; AID 493056; in the data active = enhancement above about 30%
#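 TRHR-expressing cells loaded with fluo-8 calcium dye were read kinetically (ex 480/em 530) during compound addition, then stimulated with an EC20 of TRH (10 nM final). Enhancement of the Gq-mediated intracellular calcium response was scored.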
# Numbers stand for hits; n = inactive; x = no result shown. Rule as the data show it, unless noted: active = activation above about 30%; inactive = the rest.
SMILES,D1 antagonist,D1 ag,D1 PAM,TRHR ag,TRHR PAM
COC(=O)c1ccccc1Oc1cnc2ccccc2n1,n,n,n,n,n
CCOc1ccc(NC(=O)CSc2oc(-c3ccc(C)cc3)nc2S(=O)(=O)c2ccc(C)cc2)cc1,n,44,n,n,n
CCc1nn(-c2ccccc2)c2nc(-c3ccc(O)cc3)c3cc(OC)c(OC)cc3c12,n,n,n,n,n
O=C(NCc1ccon1)C1CCC(=O)N(Cc2cccc(C(F)(F)F)c2)C1 (stereo not given),n,n,n,n,n
CC(C)(C)CN1C(N)=NC[C@@H]1Cc1ccc(O)cc1,-44.8,n,n,n,n
COc1ccc(Cl)cc1NC(=O)C(=O)NCc1ccc(Cl)cc1,n,n,n,n,n
S=C(Nc1ccc(N2CCOCC2)cc1)Nc1ccc2nc(-c3ccco3)c(-c3ccco3)nc2c1,n,57,n,n,n
COC(=O)c1ccc(C(=O)OC)c(NC(=O)N2CC3CCCN3c3ccccc32)c1 (stereo not given),n,n,n,n,n
Cc1ccc(N(Cc2cccs2)C(=O)COc2cccc(C)c2)cc1,n,n,n,n,n
COc1cccc2sc(N(CCCN(C)C)C(=O)COc3ccc(Cl)cc3)nc12,n,n,n,n,n
COc1ccc(Nc2nc(N)c3ccccc3n2)c(OC)c1,-37,n,n,n,n
NCc1nc2cccnc2n1Cc1ccccc1Cl,-31,n,n,n,n
COc1ccc(-c2nc3cc(C)ccn3c2NC(=O)c2ccc(F)cc2)cc1,-39.8,n,n,n,n
CCOCc1c(C(=O)Nc2ccc3nc(N4CCOCC4)sc3c2)oc2ccccc12,-31.7,n,n,n,n
CCCSC(=S)c1c(C)[nH]n(-c2ccccc2)c1=O,n,35,n,n,n
CCOc1ccc(C(=O)Nc2cccc(C(=O)OCc3cc(=O)n4cc(C)sc4n3)c2)cc1,n,n,n,n,n
Cc1cccc(S(=O)(=O)c2cn(Cc3ccccc3)c3cc(N4CCC(C)CC4)c(F)cc3c2=O)c1,n,n,n,n,n
O=C(COc1ccccc1)Nc1c(C(=O)N2CCC(N3CCCCC3)CC2)oc2ccccc12,n,n,n,n,n
CC(=O)Nc1ccc(Nc2nc(Cl)nc(Nc3ccc(NC(C)=O)cc3)n2)cc1,-36,n,n,n,n
Cc1ccc(C(=O)O/N=C/c2ccc3c(c2)OCO3)cc1,-66.9,n,n,n,n
O=C(c1cnc2c(c1)COc1ccccc1-2)c1ccccc1O,n,n,n,n,n
Cc1cccc(NC(=O)CSc2nc(=O)n(Cc3ccccn3)c3c2CCC3)c1C,x,n,n,n,n
CCCc1nc2ccccc2n1CCOc1ccccc1,-49,n,n,n,n
O=C(CCn1c(=O)oc2ccccc21)Nc1ccc2c(c1)OCCO2,-38,n,n,n,n
CC(Nc1ncnc2c1cnn2-c1cccc(Cl)c1)c1ccccc1 (stereo not given),n,n,n,n,n
SMILES,D1 antagonist,D1 ag,D1 PAM,TRHR ag,TRHR PAM
COCCNc1nc(-c2cc(C)n(CCc3ccc(OC)cc3)c2C)cs1,n,n,n,n,n
Cn1ccc2c(OCC(=O)NCc3ccccc3Cl)cccc2c1=O,x,n,n,n,n
CCCOc1ccc(C(=O)CCC(=O)OCC(=O)Nc2ccc(Oc3ccccc3)cc2)cc1,n,n,n,n,n
Cc1nn(-c2ccc(F)cc2)c2nc(N)c(C#N)c(-c3ccc(O)c(O)c3)c12,-45.9,n,n,n,n
COc1ccccc1C(=O)Nc1ccc(C(=O)OCc2cc(=O)n3c4c(sc3n2)CCCC4)cc1,n,n,n,n,n
Cc1ccc(CN(Cc2ccco2)C(=S)NCC(=O)NCc2cccnc2)cc1,n,n,n,n,n
CCN1CCc2c(sc(NC(=O)c3ccc(S(=O)(=O)N(CC)c4ccccc4)cc3)c2C(N)=O)C1,n,147.7,n,74.0,n
COC(=O)c1ccc2c(=O)n(CCCCCC(=O)N3CCN(c4ccccc4)CC3)c(=O)[nH]c2c1,-36,n,n,n,n
OC(CN1CCCCC1)Cn1c2ccc(Cl)cc2c2cc(Cl)ccc21 (stereo not given),n,35,n,n,n
CCN(Cc1cc2ccccc2[nH]c1=O)S(=O)(=O)c1ccc(OC)cc1,-39.3,n,n,n,n
